# Screening results (PubChem)
# An excerpt weighted towards active compounds, which were near 2.2% of everything screened.
# TrxR1 inh: qHTS Assay for Inhibitors of Mammalian Selenoprotein Thioredoxin Reductase 1 (TrxR1): qHTS. Thioredoxin reductase 1, cytoplasmic (Rattus norvegicus), O89049. recombinant rTrxR1, NADPH fluorescence consumption, selenite substrate. Potency, µM (top dose mostly 114 µM), for the others: top-dose activity change, negative = inhibition, usual class: inhibitors. 390,000 compounds, 1% hits; further: potency means the concentration at half of the fitted maximal effect; on the % scale 0 is the no-effect control and ±100 the full control effect; nearly all actives have a fitted effect of over 65% in size
#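 Rat TrxR1 (90 nM in the dispensed reagent) was pre-reduced with 400 uM NADPH for 5 min at room temperature, then incubated with compound for 15 min. After 400 uM selenite was added, NADPH fluorescence (Ex 340/Em 450 nm) was followed for 8 min.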
# Giardia kill: Small Molecules that selectively kill Giardia lamblia: qHTS. Giardia lamblia trophozoite viability. 340,000 compounds, 0.15% hits. activity change, % at 7.66 µM, hits read low; in the data active means activity change below about -80%; inconclusive means between about -30% and that limit;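 further: parasites exposed to compound for two days anaerobically before the ATP read; on the % scale 0 is the no-effect control and ±100 the full control effect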
#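 Giardia lamblia trophozoites (100 cells/well) were incubated with compounds for 48 h at 37 deg C under anaerobic conditions. Viability was read as ATP content by one-step luminescence after 15-30 min at room temperature.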
# mIDH1 inhibitor: qHTS for Inhibitors of mutant isocitrate dehydrogenase 1 (IDH1): qHTS; IDH1-R132H enzyme, NADPH consumption, diaphorase/resazurin fluorescence; AID 602179, 2012; Potency, µM (highest dose often 76.6 µM), without a hit: at the highest dose activity change, negative = inhibition, actives largely listed as inhibitors; Isocitrate dehydrogenase [NADP] cytoplasmic (Homo sapiens), O75874; 390,000 compounds, 0.093% hits; further: potency means the concentration at half of the fitted maximal effect; on the % scale 0 is the no-effect control and ±100 the full control effect; nearly all actives have a fitted effect of over 65% in size
# Target sequence (O75874 whole entry R132H, stated change not applied): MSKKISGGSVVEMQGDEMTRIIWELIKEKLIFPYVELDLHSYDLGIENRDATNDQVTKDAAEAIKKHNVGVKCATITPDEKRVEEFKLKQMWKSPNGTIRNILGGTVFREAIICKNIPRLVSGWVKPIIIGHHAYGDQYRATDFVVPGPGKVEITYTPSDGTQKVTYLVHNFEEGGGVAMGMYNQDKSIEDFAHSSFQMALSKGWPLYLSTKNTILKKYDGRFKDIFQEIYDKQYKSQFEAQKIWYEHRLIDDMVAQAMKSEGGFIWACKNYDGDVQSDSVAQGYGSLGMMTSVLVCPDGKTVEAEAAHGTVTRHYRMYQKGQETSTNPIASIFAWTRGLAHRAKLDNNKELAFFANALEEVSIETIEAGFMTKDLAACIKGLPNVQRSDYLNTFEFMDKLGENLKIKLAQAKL
#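 IDH1-R132H (0.5 ug/mL dispensed) in pH 7.5 Tris buffer was preincubated 30 min with compound, then given a substrate mix of 0.016 mM NADPH and 2 mM alpha-KG for 80 min at room temperature; remaining NADPH was read by diaphorase/resazurin fluorescence.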
# BRCA1 expr act: qHTS Assay to Identify Small Molecule Activators of BRCA1 Expression | MCF7-BRCA1-FFLuc reporter, luminescence, 48 h; response scale: scaled: vehicle 0%, 10 µM genistein 100% | Potency, µM (titrated, usually from 46.1 µM), without a hit: at the top dose activation, actives largely listed as activators | 380,000 compounds, 1.1% hits; further: potency means the concentration at half of the fitted maximal effect; nearly all actives have a fitted effect of over 80% in size
#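 MCF7 cells carrying a BRCA1-firefly luciferase reporter (2000 cells/well, phenol-red free MEM) were attached for 2 h at 37 °C, then given compounds for 48 h. Luminescence was read 15 min after luciferase reagent; activity normalized to genistein (10 microM) and DMSO.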
# TrxR1 substrate: qHTS Assay for Substrates of Mammalian Selenoprotein Thioredoxin Reductase 1 (TrxR1): qHTS; Thioredoxin reductase 1, cytoplasmic (Rattus norvegicus), O89049; 390,000 compounds, 0.01% hits; Potency, µM (highest dose often 114 µM), for the others: top-dose activity change, negative = substrate turnover; purified TrxR1 substrate turnover, NADPH consumption readout; AID 588456, 2011; further: potency means the concentration at half of the fitted maximal effect; on the % scale 0 is the no-effect control and ±100 the full control effect; nearly all actives have a fitted effect of over 50% in size
#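 Rat TrxR1, dispensed at 90 nM, was prereduced with 400 uM NADPH (final) for 5 min at ~22 deg C, then incubated with compound 15 min before 400 uM selenite. A first-read NADPH fluorescence drop versus no-compound background flagged substrates.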
# IL2 activator: qHTS of IL-2 Activators | IL-2 activation reporter assay, cell-based qHTS; stimulated with anti-CD3/CD4/CD28 beads; in transgenic mouse T cells | activation, % (series mostly up to about 46 µM) | 360,000 compounds, 0.065% hits | AID 652025, 2013; in the data active means activation above about 50%; inconclusive means mostly about 30% to 49%; further: 0% is about no effect
#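 First, unstimulated transgenic mouse T cells were exposed to compound for 60 min. Next, anti-CD3/anti-CD4-coated beads with anti-CD28 were added. Finally, after 18 h at 37 degrees C, EGFP and DsRed were imaged.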
# Resorufin autofl: qHTS for Inhibitors of mutant isocitrate dehydrogenase 1 (IDH1): Cherrypicks Autofluorescence Interference; 750 tested, under 10 active; shares compounds with mIDH1 inhibitor; Resorufin detection reagent fluorescence interference, cell-free; inhibition of signal, % at 51.2 µM;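 further: 0% = wells with normal resorufin and full inhibition = wells lacking resorufin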
# IDH1 WT: qHTS for Inhibitors of mutant isocitrate dehydrogenase 1 (IDH1): Cherrypicks in WT IDH1; shares compounds with mIDH1 inhibitor; WT IDH1 enzyme, NADPH diaphorase/resazurin fluorescence; Potency, µM (doses to about 115 µM), without a hit: at the top dose activity change, negative = inhibition, usual class: inhibitors; 750 compounds, 9% hits; AID 623995, 2012;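 further: potency means the concentration at half of the fitted maximal effect; 0% = full WT IDH1 enzyme control and full inhibition = no enzyme wells; nearly all actives have a fitted effect of over 55% in size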
# Target sequence (O75874 whole entry, looked up): as the sequence (O75874 whole entry R132H, stated change not applied) above, with H132R counted along it
# mIDH1 confirm: qHTS for Inhibitors of mutant isocitrate dehydrogenase 1 (IDH1): Confirmation of Cherrypicks. 750 compounds, 83% hits. shares compounds with mIDH1 inhibitor. AID 624002, 2012. Potency, µM (titrated, usually from 76.6 µM), without a hit: top-dose activity change, negative = inhibition, most hits filed as inhibitors. IDH1 R132H enzyme, NADPH diaphorase/resazurin fluorescence; further: potency means the concentration at half of the fitted maximal effect; nearly all actives have a fitted effect of over 50% in size
# * = called active by the depositor; ? = inconclusive; . = no result shown; [ ] = remark or other dose. Unless noted, the call rests on the fitted dose curve; in most records, active means well fitted curve in the direction sought with a large enough effect; inconclusive means small, poorly fitted or top-dose-only effect, or another doubt; inactive means no such curve, though single readings can be large; an effect the other way counts as inactive or inconclusive.
SMILES,TrxR1 inh,Giardia kill,mIDH1 inhibitor,BRCA1 expr act,TrxR1 substrate,IL2 activator,Resorufin autofl,IDH1 WT,mIDH1 confirm
Cc1ccc(C(=O)CNc2ccc(Br)cc2)cc1,24%[57.1 µM],0,-5%,23%,3%[57.1 µM],-2,.,.,.
O=C(NC1CCCC1)C(c1ccccc1F)N(C(=O)c1csnn1)c1ccccc1 (configuration not stated),21%[57.1 µM],1,?,-3%,8%[57.1 µM],2,-3,8%,16µM*
Cc1ccc(CONC(=O)c2ccc(C)cc2)cc1,16%,-17,-7%,?,3%,-1,.,.,.
CCOC(=O)c1ccccc1NC(=O)N(C)CCc1c(C)nn(CC)c1C,19%[57.1 µM],.,-9%,0%,8%[57.1 µM],.,.,.,.
O=[N+]([O-])c1ccc(Sc2ccncn2)c([N+](=O)[O-])c1,.,.,-5%,-90%,.,-4,.,.,.
Cc1cccn2c(=O)c(C=NCc3ccccc3)c(NCCO)nc12,17%,-15,10%,13%,57%,0,.,.,.
Cc1cc(O)c(C(c2ccccc2)N2CCC(C)CC2)c(=O)n1Cc1ccco1 (configuration not stated),-1%[57.1 µM],.,31%,3%,-3%[57.1 µM],.,.,.,.
CCOc1cc2nc(-c3ccc(OC)c(OC)c3)nc(N3CCOCC3)c2cc1OC,-5%,10,?,-89%,5%,-5,-14,-10%,16µM*
Cc1c(Cl)cccc1NS(=O)(=O)c1ccc(-c2cnc(C3CC3)o2)cc1,11%[57.1 µM],.,-2%,-62%,-1%[57.1 µM],.,.,.,.
COc1ccc(Cl)cc1-n1c(=S)sc2c(=O)[nH]c(SCC(=O)NCCC(C)C)nc21,-12%,-27,37µM*,-21%,-8%,0,3,7%,11µM*
Cc1ccc(CNC(=O)c2ccc(CSCc3c(F)cccc3Cl)o2)cc1,3%[57.1 µM],.,40µM*,.,-2%[57.1 µM],.,4,-1%,0%
Cc1ccc2occ(CC(=O)Nc3c(C(=O)Nc4ccc(Cl)cc4)oc4ccccc34)c2c1,10%,.,-5%,.,16%,.,.,.,.
CCOC(=O)c1ccc(N2C(=O)c3n[nH]c(-c4ccco4)c3C2c2cccc(O)c2)cc1 (configuration not stated),-26%,.,?,-78%,-18%,.,0,-11%,35µM*
Cc1ccc(N2C(=O)CCSC23C(=O)N(Cc2ccc(F)cc2)c2ccccc23)cc1 (configuration not stated),11%,.,?,.,-6%,.,.,.,.
CCC(C)Nc1nc(N)c([N+](=O)[O-])c(Nc2cc(OC)ccc2OC)n1 (configuration not stated),13%[57.1 µM],-12,?,-86%,-3%[57.1 µM],-2,2,2%,28µM*
CCOC(=O)c1ccc(N2C(=O)c3n[nH]c(C)c3C2c2ccccc2OC)cc1 (configuration not stated),12%,.,?,0%,-7%,.,-6,-2%,35µM*
N=c1c(S(=O)(=O)c2ccccc2)cc2c(=O)n3ccccc3nc2n1C1CCCC1,26%,-12,18µM*,-11%,8%,6,0,5%,7.1µM*
COc1ccc(S(=O)(=O)Nc2ccc(S(=O)(=O)Nc3ccc(F)cc3)cc2)cc1C,5%[11.4 µM],0,?,-22%,5%[11.4 µM],0,-2,3%,40µM*
CCc1ccc(CNC(=O)COc2cc(=O)n(CC)c3ccccc23)cc1,5%,.,18%,.,0%,.,.,.,.
CC1CCN(S(=O)(=O)c2ccc3c(c2)CCN3C(=O)Nc2ccccc2Br)CC1,2%,.,.,.,2%,.,.,.,.
CCOC(=O)c1ccc(N2C(=O)c3n[nH]c(-c4cccs4)c3C2c2ccc(O)c(OC)c2)cc1 (configuration not stated),?,.,?,-78%,-5%,.,4,0%,14µM*
COc1cc2c(-c3ccc4cc[nH]c4c3)c(-c3ccsc3)oc(=O)c2cc1OC,23%[57.1 µM],-16,?,-2%,9%[57.1 µM],-3,-8,-1%,11µM*
CCOc1ccc(-n2c(=S)sc3c(=O)[nH]c(SCC(=O)NC(C)CC)nc32)cc1 (configuration not stated),-14%,5,37µM*,-2%,-5%,0,0,8.9µM*,32µM*
COc1ccc2oc(=O)c(C(=O)NCCc3c(C)[nH]c4c(C)cccc34)cc2c1,-3%,.,-9%,-20%,-7%,.,.,.,.
Brc1cccc[n+]1CCCCCC[n+]1ccccc1Br,?,.,.,-13%,7%,.,.,.,.
